Screening data: PubChem BioAssay, National Center for Advancing Translational Sciences (NCATS)
KB-V1 MDR tox – KB-V1 MDR subline cytotoxicity. KB-V1 MDR cells viability, CellTiter-Glo, 72 h. Potency, µM (top dose mostly 46.1 µM), hits mostly cytotoxic. hit rate 3.4% among 400,000; further: on the % scale 0 is the no-effect control and ±100 the full control effect; nearly all actives have a fitted effect of over 60% in size
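Cytotoxicity toward P-gp-expressing KB-V1 cells was determined as loss of CellTiter-Glo luminescence after 72 h at 37 degrees C. Compounds were tested in quantitative HTS format across a concentration range, with curves fitted to normalized data.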
HT1080-NT tox – kills 2HG-producing HT-1080-NT fibrosarcoma cells; HT-1080-NT fibrosarcoma viability, CellTiter-Glo ATP luminescence, 48 h; Potency, µM (titrated, usually from 46.1 µM), for the others: at the highest dose activity, negative = less viability, hits mostly cytotoxic; hit rate 1.6% among 360,000; AID 686970;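 further: NT is the 2HG producing partner of a matched IDH1 knockdown line; 0% = DMSO-treated cells and -100% = media-only wells without cells; nearly all actives have a fitted effect of over 55% in size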
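A 48-hour cytotoxicity screen used HT-1080-NT cells plated 2 hours before compound delivery. ATP-based CellTiter-Glo luminescence measured viability, normalized to DMSO and no-cell controls.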
KB-3-1 tox – kills parental KB-3-1 adenocarcinoma cells; KB-3-1 viability, CellTiter-Glo ATP luminescence, 72 h; Potency, µM (top dose mostly 46.1 µM), most hits filed as cytotoxic; hit rate 1.4% among 400,000; AID 1347075; further: on the % scale 0 is the no-effect control and ±100 the full control effect; nearly all actives have a fitted effect of over 60% in size
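Cytotoxicity measured as CellTiter-Glo luminescence after 72 h at 37 C. Compound titrations were pinned onto drug-naive KB-3-1 parental adenocarcinoma cells grown in DMEM with 10% FBS, and normalized data fitted to concentration-response curves.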
TGFb SMAD3 inh – inhibitors of TGF-b signaling; AID 588855; Potency, µM (highest dose often 46.1 µM), for the others: top-dose activity, negative = inhibition, most hits filed as inhibitors; hit rate 1.2% among 410,000; HepG2 CAGA-GFP TGF-b/SMAD3 reporter, GFP fluorescence, 18 h; TGF-beta stimulated, 500 pg/mL final; further: on the % scale 0 is the no-effect control and ±100 the full control effect; nearly all actives have a fitted effect of over 65% in size
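HEPG2 CAGA-GFP cells (1000/well, DMEM with 1% FBS) were pre-incubated 2 h at 37 degrees C, given compound by pin tool, then stimulated with TGF-beta at 500 pg/mL final for 18 h before per-cell GFP fluorescence imaging.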
HT1080 IDH1KD tx – kills HT-1080 cells with IDH1 knockdown; hit rate 2% among 360,000; Potency, µM (series often up to 46.1 µM), without a hit: at the top dose activity, negative = toxicity, most hits filed as cytotoxic; HT-1080 IDH1 knockdown viability, ATP luminescence, 48 h; AID 686971;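 further: 0% = DMSO wells and -100% = cell-free medium wells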
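IDH1KD HT-1080 cells, 750/well, RPMI + 5% FBS; compound pinned after 2 h settling; 48 h, 37 °C; CellTiter-Glo luminescence; % activity normalised to DMSO and no-cell wells; curves fitted, classed by r2 and efficacy.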
HepG2 viability – kills HepG2 cells in TGF-b inhibitor counter-screen | hit rate 0.76% among 410,000 | Potency, µM (highest dose often 46.1 µM), for inactives: at the top dose activity change, negative = cytotoxicity, usual class: cytotoxic | HepG2 CAGA-GFP viability, ATP luminescence, 18 h
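HepG2 CAGA-GFP cells (1000/well, DMEM with 1% FBS) received compound, then TGF-beta at 500 pg/mL final, and were incubated 18 hours at 37 degrees C. Viability was read by CellTiter-Glo luminescence. Media-only wells were set as complete cell-killing and DMSO as no toxicity.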
Numbers without * were called inactive; i = inactive; ? = inconclusive; / = no result given. A selection: hits, their analogues and other compounds. The true share with any hit is near 6.6%. The call rests on the fitted dose curve; in most records, active means well fitted curve in the direction sought with a large enough effect; inconclusive means small, poorly fitted or top-dose-only effect, or another doubt; inactive means no such curve, though single readings can be large; an effect the other way counts as inactive or inconclusive. Potency means the concentration at half of the fitted maximal effect.

SMILES | KB-V1 MDR tox | HT1080-NT tox | KB-3-1 tox | TGFb SMAD3 inh | HT1080 IDH1KD tx | HepG2 viability
COc1ccc(-c2cc(=O)n(-c3nc4ccccc4[nH]3)[nH]2)cc1 | i | 22.4µM* | 20.6µM* | -4.9% | ? | -45.1%
O=C(C1CCCN(S(=O)(=O)c2ccccc2[N+](=O)[O-])C1)N1CCCC1 (configuration not stated) | 11.6µM* | -4.7% | i | 6.6% | -4.8% | -0.4%
CN(C(=O)CSc1nc2ccc(NC(=O)c3ccc(F)cc3)cc2s1)c1ccccc1 | ? | / | ? | ? | / | -26.0%
COc1cccc(Nc2nc(C(N)C3CCCCC3)cs2)n1 (configuration not stated) | i | ? | i | ? | 16.4µM* | 15.8µM*
Cc1ccc2c(c1)c1c(c(=O)n(-c3cccc(Cl)c3)c(=O)n1CC(=O)Nc1c(C)cccc1C)n2C | i | / | i | -17.9% | / | 3.7%
Cc1ccc(C(=O)C=Cc2cccc(C)c2)cc1 | i | ? | i | -21.2% | ? | -8.9%
CCOC(=O)C1CCCN(C(=O)c2ccc3c(=O)n(CCOC)c(=S)[nH]c3c2)C1 (configuration not stated) | 23.1µM* | -10.0% | i | ? | -6.5% | 0.0%
CCOc1ccc(CNC(=O)c2cccc(NC(=O)N3CCSc4ncccc43)c2)cc1OC | i | / | i | -1.4% | / | -21.2%
COc1ccc(-c2noc(N3CCC(C(=O)N(C)c4cc(Cl)ccc4OC)CC3)n2)cc1 | i | / | i | ? | / | -25.2%
COc1ccc2c(c1)[nH]c1c(N3CCN(Cc4ccc5c(c4)OCO5)CC3)ncnc12 | 2.59µM* | -18.9% | ? | 20µM* | ? | -52.8%
Cc1ccc2c(c1)c1c(n2CC(O)CN2CCCCC2C)CCCC1 (configuration not stated) | i | 18.4µM* | ? | 0.0% | ? | -20.5%
Cn1cccc1-c1cc2n(n1)CCC(=O)N2CCCC(=O)NCc1cccc(Cl)c1 | i | / | i | -12.7% | / | 6.4%
Oc1c(C(Nc2nccs2)c2ccc(C(F)(F)F)cc2)ccc2cccnc12 (configuration not stated) | ? | ? | ? | 22.4µM* | ? | -30.1%
CCOc1ccccc1N1CCN(C(=O)c2ccncc2)CC1 | i | 11.8% | i | -2.0% | ? | 1.0%
Cc1ccsc1C(=O)OCC(=O)N(Cc1ccccc1)C(C)C | i | 6.0% | ? | 1.5% | 4.5% | -2.8%
O=c1n(Cc2ccc([N+](=O)[O-])cc2)c2ccccc2c2nc(-c3ccccc3)nn12 | / | / | / | 19.3% | / | -9.4%
c1ccc(-n2nnnc2-c2cnc(-c3ccncc3)nc2-c2cccs2)cc1 | ? | -4.3% | i | 3.8% | -1.8% | -23.2%
CC(=O)Oc1ccc(C23c4ccccc4C2(OC(C)=O)c2cc(OC(C)=O)ccc23)cc1 (configuration not stated) | ? | 7.31µM* | ? | ? | 7.31µM* | -16.5%
CCOc1ccc(C(C)=O)cc1N1C(=O)C2C3C=CC(C3=C(C)C)C2C1=O (configuration not stated) | 16.4µM* | 7.6% | i | -0.6% | -0.3% | -8.0%
CCOC(=O)c1c(CN2CCNCC2)nc2ccc(Cl)cc2c1-c1ccccc1 | 23.1µM* | -16.1% | ? | 15.8µM* | ? | -116.3%
C[C@H]1CN([C@@H](C)CO)C(=O)CCCn2cc(nn2)CO[C@@H]1CN(C)C(=O)Nc1ccccc1C(F)(F)F | i | 2.1% | i | 12.4% | 1.8% | 0.1%
CC(N)c1csc(Nc2ccc(C(=O)c3ccccc3)cc2)n1 (configuration not stated) | i | ? | i | -8.7% | -29.3% | -16.1%
CC(=O)N1CC(c2ccccc2)C(c2ccc(Cl)cc2)=N1 (configuration not stated) | 14.6µM* | 4.4% | i | -43.2% | -0.9% | -15.9%
Cc1ccc(C(=O)Nc2cccc3ccccc23)o1 | i | 12.2% | i | 7.1% | 12.6% | -27.1%
